Screens (PubChem BioAssay)
PAX8 inh HTS: inhibitors of PAX8 transcriptional activity in RMG-I cells | RMG-I TPO-luciferase reporter, SteadyGlo, 24 h | inhibition, % at 12.6 µM | hit rate 1.2% among 360,000;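 active = mean replicate inhibition at least 60% with every replicate also reaching 60%; inconclusive = only one of the two criteria is met; inactive = mean below 60% and not all replicates reaching 60%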;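 note: luciferase light reporting Pax8 driven TPO promoter activity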
HIV Env fusion: blocks HIV Env-driven cell-cell fusion; inhibition, % at 12.3 µM; HeLa-JRFL Env/CEM21 cell fusion, luciferase; hit rate 1.1% among 360,000;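 active = mean replicate inhibition score of at least 50 and every replicate individually at or above 50; inconclusive = only one of the two criteria met; inactive = mean below 50 and not all replicates reaching 50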
EWS-Fli block: EWS/Fli transcriptional activity inhibition; A673 NR0B1-luciferase reporter, viability-normalised; inhibition, % at 12.6 µM; hit rate 0.67% among 350,000;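 active = mean inhibition of at least 50% after viability correction, with every replicate also passing that limit; inconclusive = mean reaches 50% but only one of two replicates passes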;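 note: firefly luciferase signal divided by Alamar Blue viability fluorescence both relative to DMSO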
GAA850 FXN act: activators of GAA850 frataxin (FXN) promoter | activation, % at 6 µM | hit rate 0.56% among 360,000 | AID 540364 | HEK293 lucGAA850 FXN promoter luciferase reporter, 24 h; percent of 10 µM SAHA response;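 active = activation above the average of all compounds screened plus 3 SD, cutoff fixed separately per campaign, cut at about 7.5% in these data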
F508del corr: CFTR F508del correction in bronchial cells. CFBE cells, YFP halide quenching; stimulated with forskolin plus potentiator P3; % fluorescence drop versus neutral controls. hit rate 0.36% among 350,000. activity (quench increase), % at 7.58 µM;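 active = mean added fluorescence quench of at least 8% versus neutral control, with both replicates also reaching 8%; inconclusive = only one of the mean or replicate conditions met; inactive = mean below 8% and not both replicates reaching 8%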;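 note: cells transiently co-express mutant CFTR-F508del with the halide-sensitive YFP; corrector assay measuring rescue of mutant channel to the surface after 24 h compound exposure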
Each line names hits and unclear results; the compound was inactive in the other large screens. This is a sample that favours compounds with a hit; in the whole collection about 2.5% have one here.

c1cc2cc(CNc3nc(NCC4CC4)nc4ccsc34)ccc2o1	HIV Env fusion 80
C[C@H](CO)N1C[C@H](C)[C@H](CN(C)Cc2ccc(Cl)c(Cl)c2)OCCCC[C@H](C)Oc2ccc(NC(=O)c3ccccc3)cc2C1=O	none (no result: GAA850 FXN act)
O=C(Cn1ncc2c(=O)oc3ccccc3c21)N1CCC(N2CCCCC2)CC1	HIV Env fusion 74
CCn1cc(/C=C/c2cc[n+](C)cc2)c2ccccc21	PAX8 inh HTS 77
Cc1cc(C(=O)Nc2ccc3c(c2)C(=O)N(C)[C@@H]2CC[C@H](CC(=O)NCc4ccc(-c5ccccc5)cc4)O[C@H]2CO3)no1	PAX8 inh HTS 80.3, EWS-Fli block 56.7 (no result: GAA850 FXN act, F508del corr)
COc1ccc(-c2ccc(C)cc2)cc1[C@H]1[C@H]2C=CC[C@@H](C)[C@@H]2C(=O)N1Cc1ccccc1	HIV Env fusion 56.0
O=C1C(Nc2ccc(O)cc2)=C/C(=N/S(=O)(=O)c2cccs2)c2ccccc21	PAX8 inh HTS 101, HIV Env fusion 95
O=C(Nc1ccc(F)cc1)N1C[C@@H]2[C@H](c3ccccc31)[C@H](CO)N2Cc1cocn1	none (no result: HIV Env fusion, GAA850 FXN act)
CCc1cccc(NC(=O)C2CCN(S(=O)(=O)c3ccc4c(c3)CC(C)N4C(C)=O)CC2)c1 (stereo not drawn)	HIV Env fusion 68
C[C@H](NC(=O)C[C@H]1C=C[C@H](NS(=O)(=O)c2cccc(F)c2)[C@H](CO)O1)c1ccccc1	none (no result: GAA850 FXN act)
C[C@H]1CN([C@@H](C)CO)C(=O)Cc2cc(NC(=O)Nc3ccc(C(F)(F)F)cc3)ccc2O[C@H]1CN(C)C(=O)Nc1ccc2c(c1)OCO2	none (no result: HIV Env fusion, GAA850 FXN act)
C[C@@H]1CCCCO[C@@H](CN(C)Cc2ccc(Cl)c(Cl)c2)[C@H](C)CN([C@H](C)CO)C(=O)c2cc(NC(=O)c3ccccc3)ccc2O1	PAX8 inh HTS 97 (no result: GAA850 FXN act)
CC=Cc1ccc2n(c1=O)C[C@H]1[C@H](CO)[C@@H](C(=O)NCc3ccccc3F)N[C@@H]21 (mixture of isomers)	none (no result: PAX8 inh HTS, HIV Env fusion, GAA850 FXN act, F508del corr)
C[C@H](CO)N1C[C@H](C)[C@@H](CN(C)Cc2ccccc2)Oc2ccc(NC(=O)Nc3ccc(C(F)(F)F)cc3)cc2CC1=O	PAX8 inh HTS 96.3 (no result: GAA850 FXN act)
Cc1ccc(NC(=O)c2cc3c(s2)CCC3)cc1S(=O)(=O)N1CCOCC1	HIV Env fusion 58 (no result: PAX8 inh HTS, EWS-Fli block, F508del corr)
COC(=O)c1cnc(Oc2ccc(NC(=O)NC(=O)c3c(OC)cccc3OC)cc2)cc1C(F)(F)F	PAX8 inh HTS 73, EWS-Fli block 52
ClCc1csc(-c2ccc(Cl)cc2)n1	none (no result: PAX8 inh HTS, HIV Env fusion, EWS-Fli block, F508del corr)
CC(C)CC#Cc1ccc2c(c1)O[C@@H](CN(C)Cc1ccccc1F)[C@H](C)CN([C@H](C)CO)S2(=O)=O	none (no result: PAX8 inh HTS, HIV Env fusion, GAA850 FXN act)
O=C(Nc1cccc2ccccc12)c1nn(C23CC4CC(CC(C4)C2)C3)cc1[N+](=O)[O-]	none (no result: PAX8 inh HTS, HIV Env fusion)
O=[N+]([O-])c1ccccc1N/N=C\c1ccccc1Cl	none (no result: PAX8 inh HTS, HIV Env fusion, EWS-Fli block, F508del corr)
CC1(C)c2ssc(=S)c2-c2ccccc2N1C(=O)c1ccco1	none (no result: PAX8 inh HTS, EWS-Fli block, F508del corr)
COc1ccc2c(c1)C(=O)N1[C@H]3c4cc(Cl)ccc4OC[C@@H]3[C@H](c3ccccc3)[C@]1(C)C(=O)N2	none
C=CCN1C(=O)[C@@]2(O[C@@H](CCO)[C@H]([Si](C)(C)c3ccc(OC)cc3)[C@H]2C)c2cc(NC(C)=O)ccc21	none (no result: PAX8 inh HTS, GAA850 FXN act)
O=C1C=CC(=O)N1Cc1ccncc1	none
CC(C)n1c(SCC(=O)Nc2nc3c(s2)CCCC3)nc2c1c(=O)n(C)c(=O)n2C	HIV Env fusion 87.5 (no result: EWS-Fli block, F508del corr)
COc1cc(C(=O)NN=C2c3ccccc3-c3ccccc32)cc(OC)c1OC	EWS-Fli block 59 (no result: GAA850 FXN act)
Cn1c(=O)oc2cc(S(=O)(=O)N3CCC(C(=O)NCc4ccccc4)CC3)ccc21	none
